# Screening data deposited in PubChem by National Center for Advancing Translational Sciences (NCATS).
# Shiga toxin inh: blocks Shiga toxin action in Vero cells; Vero cells, Shiga toxin protein synthesis inhibition reporter; inhibition, % at 38.7 µM; hit rate 9.2% among 290,000; in the data active = inhibition mostly above about 28%, no sharp cut-off; inactive = mostly below about 43%; also: 0% is about no effect
# LmPK inh: LmPK (Leishmania mexicana) enzyme inhibition; hit rate 0.37% among 290,000; Potency, µM (top dose mostly 57.5 µM), without a hit: at the top dose activity change, negative = inhibition, actives largely listed as inhibitors; Q27686; purified LmPK, Kinase-Glo ATP luminescence, 1 h; also: potency is read from the fitted curve at half-maximal effect; % is scaled to controls: 0 for no effect and ±100 for the full control effect
# Target sequence (Q27686 whole entry, looked up): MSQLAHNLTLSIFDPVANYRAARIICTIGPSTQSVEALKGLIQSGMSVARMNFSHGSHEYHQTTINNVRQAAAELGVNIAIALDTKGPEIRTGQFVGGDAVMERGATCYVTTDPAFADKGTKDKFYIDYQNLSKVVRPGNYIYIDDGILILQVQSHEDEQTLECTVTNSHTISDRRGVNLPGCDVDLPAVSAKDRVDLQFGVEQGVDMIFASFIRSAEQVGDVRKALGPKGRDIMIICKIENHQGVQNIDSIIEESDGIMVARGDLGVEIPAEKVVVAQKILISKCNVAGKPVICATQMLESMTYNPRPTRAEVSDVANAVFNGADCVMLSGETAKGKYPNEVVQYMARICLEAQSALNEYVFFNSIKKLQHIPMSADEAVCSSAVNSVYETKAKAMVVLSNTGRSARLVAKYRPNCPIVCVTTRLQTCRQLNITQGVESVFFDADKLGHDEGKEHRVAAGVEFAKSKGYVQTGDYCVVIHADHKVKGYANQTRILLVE
#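 ATP generated from ADP (0.1 mM) and PEP (0.5 mM) by 0.1 nM LmPK over 1 h at room temperature (pH 7.2 imidazole buffer) was detected by coupled luciferase luminescence. Values were normalized to uninhibited and no-enzyme wells.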
# Cycloheximide cs: counter-screen for Shiga toxin inhibitors: cycloheximide protein synthesis inhibition | hit rate 12% among 300,000 | max response, % | cell reporter, cycloheximide protein synthesis inhibition counterscreen; in the data active = max response mostly above about 13%, no sharp cut-off; inactive = mostly below about 14%; also: read at 38.3 µM for the half of the compounds with a filed dose; 0% is about no effect
# SARS PLpro yeast: inhibitors of SARS-CoV papain-like protease in yeast | S. cerevisiae expressing SARS-CoV PLpro, growth rescue | Potency, µM (doses to about 32.9 µM), without a hit: top-dose activity, positive = growth rescue, usual class: activators | hit rate 0.19% among 330,000 | AID 485353; calls by dose curve; also: potency is read from the fitted curve at half-maximal effect; 0% is about no effect; nearly all actives have a fitted effect of over 55% in size
# Tb PYK inh: inhibitors of Trypanosoma brucei pyruvate kinase; Q57TT1; TbPYK enzyme, Kinase-Glo Plus ATP luminescence, 45 min; Potency, µM (highest dose often 76.8 µM), without a hit: at the top dose activity, negative = inhibition, most hits filed as inhibitors; hit rate 0.12% among 410,000; also: potency is read from the fitted curve at half-maximal effect; % is scaled to controls: 0 for no effect and ±100 for the full control effect; nearly all actives have a fitted effect of over 50% in size
#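 Activity of T. brucei pyruvate kinase was followed by Kinase-Glo Plus luminescence after the enzyme reacted 45 min at room temperature with 130 uM ADP (final) and substrate. Test compounds were added before ADP at multiple concentrations.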
# NS1 function inh: blocks influenza NS1 protein function | Potency, µM (series often up to 46.1 µM), for inactives: at the top dose activity, positive = more growth | hit rate 0.4% among 270,000; calls by dose curve; also: potency is read from the fitted curve at half-maximal effect; actives are rising curves; nearly all actives have a fitted effect of over 50% in size
#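 Growth recovery, yeast-based: influenza A NS1 expressed in S. cerevisiae causes slow growth, and suppressors are detected by OD600. The parent strain without NS1 is used as positive control.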
# * marks the source's active call; other numbers are inactive results; i = inactive; ? = inconclusive; / = no result given; [ ] = another dose, or the depositor's remark. This is one part of a sample in which hits are shown more often than they occur. Unless noted, calls follow the shape of the dose curve; as a rule, active = well fitted curve in the direction sought with a large enough effect; inconclusive = small, poorly fitted or top-dose-only effect, or another doubt; inactive = no such curve, though single readings can be large; an effect the other way counts as inactive or inconclusive.
SMILES,Shiga toxin inh,LmPK inh,Cycloheximide cs,SARS PLpro yeast,Tb PYK inh,NS1 function inh
CCN(CC)c1c(C)nc2ccc(C(=O)Nc3cc(-c4ccccc4)ccc3OC)cn12,/,/,/,/,3%,/
COc1ccc(-n2c(SCC(=O)NCc3ccc(C)cc3)nc3n[nH]c(C)c3c2=N)cc1,/,/,/,/,-1%,/
N#Cc1cccc(NC(=O)CSc2ccccc2)c1,3,0%,9.1*,-8%,1%,-1%
Cc1ccc(C2=NC(c3ccc(F)cc3)=Nc3ccc(C)cc3N2)cc1,/,/,/,/,-5%,/
O=C(CSc1nc2ccccc2c(=O)n1Cc1ccco1)NCc1ccccc1,/,/,/,/,4%,11%
Cc1cc(CN(C)C(=O)c2ccc3nc(Cc4ccccc4F)oc3c2)on1,75*,-6%,46*,-8%,1%,-26%
COc1ccccc1CCC(=O)Nc1cc(S(=O)(=O)N2CCOCC2)ccc1N1CCCC1,/,/,/,5%,0%,/
COc1cccc(OCc2cc(C(=O)NCCN3CCCCC3CO)no2)c1 (configuration not stated),14,0%,12,-2%,3%,14%
COc1ccc(Cl)cc1NC(=O)c1c(NCc2cccs2)sc2c1CCC(C)C2 (configuration not stated),/,/,/,/,-8%,/
CCCC(=O)Nc1ccc(NC(=O)c2ccccc2)nc1,40*,?,21*,1%,-10%,-3%
CC1CCN(c2ccc(NC(=O)c3cccnc3)cc2)CC1,55*,-7%,33*,-3%,-4%,?
COc1cc(OC)cc(C(=O)N[C@H](C(=O)OCC(=O)NC(=O)c2cccn2C)C(C)C)c1,-13,-6%,-7,0%,3%,/
N#C/C(=C(/O)CSc1ccccn1)c1nc2ccccc2s1,47,0%,25*,0%,-3%,17%
Cc1ccc(OC(=O)c2oc3ccc(F)cc3c2C)c(C)c1,46,-5%,35*,-26%,-9%,-45%
COc1ccc(C2CC(=O)N(CC(=O)Nc3ccc(C(F)(F)F)cc3)c3ccccc3S2)cc1 (configuration not stated),/,/,/,/,6%,/
Cc1c(Cl)cccc1-n1ncc(C(=O)N2CCN(C)CC2)c1C1CCN(C(=O)OC(C)(C)C)CC1,/,/,/,/,0%,/
COc1ccc(NC(=O)O/N=C/c2ccc(Br)cc2)cc1,37,10%,15,0%,-2%,-10%
O=C(CS(=O)(=O)Nc1ccc(F)cc1Cl)Nc1ccc(F)cc1Cl,19,3%,13,-6%,-11%,-32%
CC(C)(C)OC(=O)N1CCC(c2c(C(=O)NCCc3ccccc3)cnn2-c2ccc(F)cc2)CC1,/,/,/,/,5%,/
Cc1ccc(-c2nc3ccccc3[nH]2)cc1NC(=O)c1ccc2c(c1)OCO2,91,3%,14*,-3%,-2%,-69%
N#CC1=C(N)N2C(=C(C#N)C13CCCC3)Nc1ccccc12,51*,1%,8.8*,-1%,0%,7%
Cc1ncoc1C(=O)Nc1cccc(Cl)c1,100*,-28%,63*,-10%,-16%,-51%
Cc1ccccc1OC(C)C(=O)Nc1ccc2c(c1)OCCO2 (configuration not stated),21,-13%,34*,-2%,-1%,-47%
COc1ccc(CCNC(=O)Nc2nc(C(N)C3CCCCC3)cs2)cc1OC (configuration not stated),/,/,/,/,3%,/
c1cncc(CSc2nnc3ccc(-c4cccs4)nn23)c1,-10,0%[11.5 µM],2,2%,2%,/
SMILES,Shiga toxin inh,LmPK inh,Cycloheximide cs,SARS PLpro yeast,Tb PYK inh,NS1 function inh
CCOC(=O)c1cccc(NC(=O)/C=C/c2cccc([N+](=O)[O-])c2)c1,15,3%,8,3%,0%,-8%
Cc1ccc(S(=O)(=O)N(C)c2ccc(OC(=O)c3cccs3)cc2)cc1,/,/,/,1%,-4%,/
CCOC(=O)c1cc2cc(OC)ccc2[nH]1,110*,-6%,49*,0%,-10%,11%
COc1ccc2c(c1)C(c1ccccc1OC)CC(=O)O2 (configuration not stated),i,/,-1,/,/,/
CCCc1nn(C)c(C(=O)Nc2ccc3ccccc3c2)c1Cl,54*,-2%,49*,-10%,-2%,-21%
CCOC(=O)C1(CCc2ccccc2)CCN(C(=O)[C@@H]2C[C@@H](C)NC(=S)N2)CC1,15,6%,13*,-3%,-26%,7%
O=C(OCc1nnc(-c2ccccc2)o1)C1=COCCO1,25,-4%,22*,1%,2%,2%
Cc1ccc(/C=C/C(=O)NCCc2ccccc2)o1,77*,-3%,40*,-7%,?,-16%
CCCOc1ncnc2c1sc1nc3c(cc12)COC(C)(C)C3,16,1%,10,0%,7%,-1%
O=C(Nc1ccc(Cl)c([N+](=O)[O-])c1)c1ccco1,33,0%,20*,-16%,-5%,-73%
C=CCNC(=O)COc1ccc(Oc2ccccc2)cc1,64*,-1%,52*,-4%,0%,/
CCOC(=O)C1CCCN(C(=O)c2ccc3nc(-c4ccccc4)c(-c4ccccc4)nc3c2)C1 (configuration not stated),-7,4%,10,1%,-10%,14%
CCOc1cc(CNc2ccc3c(c2)CCC3)ccc1OC,66,7%,35*,7%,/,4%
CC(C)CCNC(=O)CN1C(=O)c2cccnc2Sc2ccccc21,/,/,/,/,0%,/
N#C/C(=C\c1cn(Cc2ccccc2)c2ccccc12)C(=O)NCc1ccco1,35,2%,29*,-26%,-9%,-2%
COc1ccc(-c2cccc(C(=O)Nc3cccc(C(=O)O)c3)c2)cc1,106*,-7%,103*,-4%,-4%,11%
COc1cccc(/C=N\NC(=O)c2ccc(Cn3cc(Br)c([N+](=O)[O-])n3)o2)c1O,56*,6%,44*,5%,2%,28%
COc1cccc(NC(=O)Nc2cc(C)ccc2F)c1,95*,-9%,27*,23%,3%,-18%
O=C(Nc1nc2ccc(Cl)cc2s1)c1cc(=O)c2ccccc2o1,/,/,/,/,-2%,/
CC(=O)c1sc(NC(=O)CSC(C)C(=O)Nc2cc(C)on2)nc1-c1ccccc1 (configuration not stated),/,/,/,1%,5%,/
C=CCOc1c(CNc2cccc(C(=O)O)c2)cccc1OC,71*,9%,37*,11%,-2%,-4%
Cn1cnc2cc(NC(=O)c3ccco3)ccc21,79*,-21%,25*,-2%,0%,1%
O=C(OCc1c(F)cccc1Cl)c1cccnc1Cl,6,-4%,-3,-5%,-2%,-25%
CC(C)C(=O)Nc1cccc(-c2cn3ccccc3n2)c1,17,0%,14*,4%,1%,3%
